This is a sample that favours compounds with a hit; in the whole collection about 21% have one here.
ClpP mod = qHTS Assay for Activators of ClpP. ATP-dependent Clp protease proteolytic subunit (Bacillus subtilis (strain 168)), P80244. purified B. subtilis ClpP, FRET peptide cleavage, 20 min. Potency, µM (series often up to 57.5 µM), inactives show at the top dose activity change, negative = active. hit rate 1.9% among 340,000. AID 651965, 2013; active = well fitted falling curve with a large enough effect; inconclusive = small, poorly fitted or top-dose-only effect; inactive = no such curve, though single readings can be large or run the other way; note: potency is the fitted concentration of half-maximal effect; the source files actives as falling curves though it sought activators and does not explain the sign; nearly all actives have a fitted effect of over 65% in size
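ClpP 10 microg/mL final, pH 8 Tris/KCl buffer with BSA, glycerol, Tween-20; compound pinned in; FRET-FV substrate; RT 20 min; Ex320/Em430; ΔFRET vs ADEP 5.8 microM, DMSO, no enzyme.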
IL1B secr inh = inflammasome signaling inhibition, IL-1 beta readout; hit rate 4.7% among 360,000; activity change, % at 57.5 µM; AID 743279; THP-1 LPS/ATP IL-1B secretion, AlphaLISA, 16 h; active compounds read low; in the data active = activity change below about -50%; inconclusive = mostly about -30% to -49%; note: % is set by controls: 0 for no effect and ±100 for the full control effect
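THP-1 cells pretreated 1 hr with compounds (up to 57.5 uM final), then stimulated with LPS (250 ng/mL final) plus ATP (1.25 mM final); secreted IL-1B measured by AlphaLISA after 16 hr, decreased signal indicating inhibition.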
TDP1 cell CPT = DT40-hTDP1 cell growth loss with CPT. AID 686979. chicken DT40 Tdp1-/-;hTDP1 cells + 20 nM CPT, ATP luminescence, 48 h. Potency, µM (top dose mostly 46.2 µM), for inactives: at the top dose activity change, negative = growth inhibition, actives largely listed as inhibitors. hit rate 12% among 420,000; note: potency is the fitted concentration of half-maximal effect; % is set by controls: 0 for no effect and ±100 for the full control effect; nearly all actives have a fitted effect of over 55% in size
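Cell growth measured by CellTiter-Glo luminescence after a minimum 48 h, 37 C compound exposure with 20 nM CPT in Tdp1-knockout DT40 cells stably expressing hTDP1, seeded 400/well; qHTS titration format.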
DT40 TDP1 no CPT = qHTS for Inhibitors of human tyrosyl-DNA phosphodiesterase 1 (TDP1): qHTS in cells in absence of CPT. DT40 Tdp1-/- hTDP1 cells, no CPT, ATP luminescence, 48 h. Potency, µM (top dose mostly 46.2 µM), for inactives: top-dose activity change, negative = growth inhibition, most hits filed as inhibitors. hit rate 15% among 420,000. AID 686978, 2013; note: potency is the fitted concentration of half-maximal effect; % is set by controls: 0 for no effect and ±100 for the full control effect; nearly all actives have a fitted effect of over 55% in size
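Stably hTDP1-transfected Tdp1-null chicken DT40 cells were treated with library compounds minus camptothecin and grown for at least 48 hr at 37 °C, after which cellular ATP was quantified by luminescence.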
DRD3 agonist = D3 dopamine receptor (human) agonism. D3R DiscoveRx beta-arrestin cells, luminescence, 90 min. max activation, %. P35462. hit rate 0.58% among 410,000; in the data active = max activation above about 30%; note: 0% is about no effect
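Cells at 1500/well, incubated overnight, then treated with pinned compounds (dopamine as control) for 90 min at 37 degrees C. DiscoveRx reagent added for 30 - 60 minutes at room temperature; luminescence read.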
D3 antag = D3 dopamine receptor (human) antagonism | P35462 | D3R cells, DiscoveRx beta-arrestin luminescence, antagonist mode; active compounds read low | AID 652054 | max response, negative = inhibition, % | hit rate 2.5% among 360,000; in the data active = max response below about -50%; inconclusive = no clear call, values can overlap the other calls; note: % is set by controls: 0 for no effect and ±100 for the full control effect
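Cells expressing the human receptor were seeded at 1500 cells/well, incubated overnight at 37 degrees C in 5% CO2, then exposed to library compounds with dopamine controls for 90 minutes at 37 degrees C before luminescent detection.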
* marks the source's active call; other numbers are inactive results; ? = inconclusive; . = no result shown. Unless noted, calls come from the whole dose curve; as a rule, active = well fitted inhibition curve with a large enough effect; inconclusive = small, poorly fitted or top-dose-only effect; inactive = flat fitted curve, though single readings scatter.

SMILES	ClpP mod	IL1B secr inh	TDP1 cell CPT	DT40 TDP1 no CPT	DRD3 agonist	D3 antag
O=C(Nc1ccc2c(c1)OCCO2)c1c(Cl)cccc1Cl	0%	-28	7%	?	-1	-10
Cc1ccc(NC(=O)C(C)OC(=O)c2nc(Cl)ccc2Cl)cc1S(=O)(=O)N1CCOCC1 (stereo not drawn)	-5%	21	0%	4%	6	24
O=C(CSc1ccccc1)NCc1ccc2c(c1)CCN2C(=O)c1ccccc1	-2%	.	6%	-19%	0	.
O=C(O)Cn1nnnc1SCC(=O)Nc1ccc(F)cc1F	.	17	-4%	16%	4	18
COc1cccc(NC(=O)CCNC(=O)C2CCN(S(=O)(=O)c3ccc(F)cc3)CC2)c1	0%	-1	-14%	-1%	-8	-12
N#C/C(=C/c1ccc([N+](=O)[O-])cc1)C(N)=O	34%	-5	-15%	?	0	-13
O=c1cnc2cnc(Oc3cccc(Cl)c3)nc2n1Cc1ccc(F)cc1	.	.	?	23µM*	.	.
COc1ccc(-c2[nH]c(-c3ccccc3)nc2SCC(=O)Nc2ccc3c(c2)OCO3)cc1	?	.	?	21µM*	-5	.
CCN(CC)S(=O)(=O)c1ccc2c(c1)nc(SCC(=O)N1CCCCCC1)n2-c1ccc(OC)cc1	-4%	?	15µM*	23µM*	-3	-19
CNC(=O)c1cc(NC(=O)CCn2nc(-c3ccccc3)c3ccccc3c2=O)ccc1OC	1%	-3	2%	-27%	1	-26
COc1cc2c(cc1NC(=O)C(Cl)Cl)-c1ccc(NC(=O)C(Cl)Cl)cc1C2	-14%	-97*	8.2µM*	8.2µM*	-8	?
COc1ccc(C(=O)NCc2ccc3c(c2)CCN3C(=O)c2cccc(C)c2)cc1OC	14%	.	-9%	-1%	3	.
CCO[C@@H]1OC(C(=O)O)=C[C@H](C2CC2)[C@H]1CCCO	0%	0	3%	-3%	-18	-12
O=C(Nc1ccccc1)N1CCN(c2nc(-c3ccccc3)ns2)CC1	0%	-8	23µM*	16µM*	36*	11
O=C(OCc1ccccc1)c1cccnc1	.	.	?	9.4µM*	-2	.
COc1cc(/C=C(\C#N)c2nc3ccc(C)cc3[nH]2)cc([N+](=O)[O-])c1O	.	48	?	21µM*	-8	?
CC(C)C[C@H]1CNC(=O)C(=O)N1C[C@H]1CCCN1C[C@H](CC(C)C)N1C[C@H](CC(C)C)N(CCc2ccccc2)C(=O)C1=O	0%	-75*	?	?	-7	0
O=C(O)c1ccccc1C(=O)NCC(O)COc1ccc(Cl)cc1 (stereo not drawn)	.	?	0%	-14%	-6	12
Cc1cccc(NC(=S)/N=C(\N)Nc2nc(C)c3ccc(C)cc3n2)c1	1%	-6	15µM*	12µM*	-13	-1
COc1cc(OC)cc(C(=O)NCc2ccc(-n3cccc3)cc2)c1	-7%	-17	18µM*	?	-15	?
CCOC(=O)C1=C(C)NC(C)=C(C(=O)OCC)C1C(=O)OCC(=O)NCc1ccco1	.	29	-55%	21µM*	-6	40
CCOC(=O)NN1C(=O)c2ccccc2NC1c1ccc(OC)c(OC)c1 (stereo not drawn)	.	9	-20%	-14%	9	12
NNc1nc2c(-c3ccc(Cl)cc3)nnn2c2ccccc12	-12%	2	10µM*	?	5	2
Cc1cc(C(=O)COC(=O)c2ccc(NC(=O)CC#N)cc2)c(C)n1CC(F)(F)F	2%	-8	-5%	-28%	-2	-2
Cc1ccc2oc(C(=O)NCC(c3ccco3)N3CCCC3)c(C)c2c1 (stereo not drawn)	?	-22	29µM*	?	-15	?
SMILES	ClpP mod	IL1B secr inh	TDP1 cell CPT	DT40 TDP1 no CPT	DRD3 agonist	D3 antag
Cc1ccc(NC(=O)CSc2nc3ccc(NC(=O)c4cccs4)cc3s2)cc1	?	.	-26%	?	6	.
CCOC(=O)NC(c1ccc(C(C)C)cc1)C(Cl)(Cl)Cl (stereo not drawn)	2%	0	0%	-9%	-10	4
CCn1cc2c(n1)-c1c(oc(C(=O)Nc3cccc(C(F)(F)F)c3)c1C)CC2	35µM*	.	-21%	-27%	2	.
CC(=O)N1c2ccccc2C(=O)C1N1CCN(c2cccc(C(F)(F)F)c2)CC1 (stereo not drawn)	-15%	.	?	?	0	.
O=C(Nc1ccccc1)Nc1cccn(Cc2c(F)cccc2Cl)c1=O	-27%	-61*	-25%	?	-4	-5
Nc1nc2c([nH]c(=S)n2C2OC(CO)C(O)C2O)c(=O)[nH]1 (stereo not drawn)	.	.	-3%	3%	.	.
CN(C)S(=O)(=O)Oc1cccc(C(=O)Nc2cccc(Cl)c2)c1	0%	-56*	15µM*	18µM*	3	?
Cc1cccc(NC(=S)/N=C(\N)Nc2nc(C)c3ccccc3n2)c1	1%	-27	18µM*	?	-15	9
Cc1ccc(S(=O)(=O)NCN2C(=O)c3ccccc3C2=O)cc1	0%	0	-2%	-23%	2	-6
CCc1cc(=O)oc2cc(OCC(N)=O)c(Cl)cc12	32µM*	-4	1%	-8%	-1	-8
Cc1c(C(=O)N2CCN(C(c3ccccc3)c3ccccc3)CC2)oc2ccccc12	-3%	13	16µM*	?	-2	?
CCOCCCNc1ncnc2c1[nH]c1ccccc12	16µM*	0	10µM*	16µM*	-8	12
CCc1ccc(NC(=O)Nc2cccs2)cc1	1%	-19	21µM*	15µM*	6	11
